“And” between values parts separate entries of the source, which are not always exact repeats. Equal values may be shown once. The whole screen tested about 5,500 compounds, of which about 2,000 (36%) were called active. Roughly 18% stayed inconclusive and do not appear here. No stated cut-off is given here; in the data, active means normalized growth mostly below about 0.91 (no sharp cut-off); inconclusive means no clear call, values can overlap the other calls; inactive means mostly above about 0.92. The list shows a part of the results.
Experiment: chemical genetic growth profiling, strain panel (AID 1159580);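 further: tested at 20 µM; growth read once vehicle control cultures reached saturation at 30 °C; 1 = growth at the plate median or of vehicle wells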
Details: S. cerevisiae deletion strains, growth OD

Measured: normalized growth

CCOC(=O)C1C(C=C(C)C)C1(C)C (stereo unspecified)
inactive: locus YAL013W, strain DEP1, stronger effect = lower value 0.998 | locus YAL021C, strain ccr4, stronger effect = lower value 0.989 | locus YAL026C, strain drs2, stronger effect = lower value 1.01 | locus YAL030W, strain snc1, stronger effect = lower value 1 | locus YBL061C, strain skt5, stronger effect = lower value 1.01 | locus YBR009C, strain hhf1, stronger effect = lower value 0.998 | locus YBR021W, strain FUR4, stronger effect = lower value 0.979 | locus YBR023C, strain chs3, stronger effect = lower value 1 | locus YBR171W, strain sec66, stronger effect = lower value 1 | locus YBR229C, strain ROT2, stronger effect = lower value 1 | locus YBR231C, strain swc5, stronger effect = lower value 0.995 | locus YBR279W, strain paf1, stronger effect = lower value 1 | locus YCL011C, strain gbp2, stronger effect = lower value 0.992 | locus YCL016C, strain dcc1, stronger effect = lower value 1.01 | locus YCL029C, strain bik1, stronger effect = lower value 1.02 | locus YCL061C, strain MRC1, stronger effect = lower value 0.996 | locus YCL069W, strain vba3, stronger effect = lower value 1 | locus YCR088W, strain abp1, stronger effect = lower value 1 | locus YDL005C, strain med2, stronger effect = lower value 0.991 | locus YDL035C, strain GPR1, stronger effect = lower value 1.01 | locus YDL040C, strain nat1, stronger effect = lower value 1.02 | locus YDL074C, strain BRE1, stronger effect = lower value 1.03 | locus YDL101C, strain DUN1, stronger effect = lower value 1 | locus YDL185W, strain tfp1, stronger effect = lower value 1.02 | locus YDL192W, strain arf1, stronger effect = lower value 1 | locus YDR001C, strain nth1, stronger effect = lower value 1 | locus YDR069C, strain doa4, stronger effect = lower value 1 | locus YDR101C, strain arx1, stronger effect = lower value 1.01 | locus YDR137W, strain rgp1, stronger effect = lower value 1.01 | locus YDR159W, strain sac3, stronger effect = lower value 0.939 | locus YDR162C, strain NBP2, stronger effect = lower value 1.01 | locus YDR195W, strain ref2 0.99 | locus YDR297W, strain sur2, stronger effect = lower value 0.991 | locus YDR318W, strain mcm21, stronger effect = lower value 1.01 | locus YDR334W, strain swr1, stronger effect = lower value 1.01 | locus YDR335W, strain msn5, stronger effect = lower value 1 | locus YDR388W, stronger effect = lower value 1.01 | locus YDR392W, strain spt3, stronger effect = lower value 0.876 | locus YDR502C, strain sam2, stronger effect = lower value 1.01 | locus YEL003W, strain gim4, stronger effect = lower value 1.02 | locus YEL037C, strain rad23, stronger effect = lower value 1 | locus YEL061C, strain CIN8 (second series), stronger effect = lower value 1.01 | locus YEL061C, strain CIN8, stronger effect = lower value 1 | locus YER015W, strain faa2, stronger effect = lower value 1 | locus YER016W, strain bim1, stronger effect = lower value 0.978 | locus YER110C, stronger effect = lower value 1.02 | locus YER111C, strain swi4, stronger effect = lower value 0.997 | locus YER155C, strain BEM2 (second series), stronger effect = lower value 0.981 | locus YER155C, strain BEM2, stronger effect = lower value 1 | locus YER167W, strain BCK2, stronger effect = lower value 0.998 | locus YFR010W, strain ubp6, stronger effect = lower value 1 | locus YGL078C, strain dbp3, stronger effect = lower value 1 | locus YGL086W, strain mad1, stronger effect = lower value 1.01 | locus YGL167C, strain pmr1, stronger effect = lower value 1 | locus YGL173C, strain kem1, stronger effect = lower value 1 | locus YGL227W, strain vid30, stronger effect = lower value 1 | locus YGL240W, strain doc1, stronger effect = lower value 0.97 | locus YGL248W, strain PDE1, stronger effect = lower value 1.01 | locus YGL253W, strain hxk2, stronger effect = lower value 1.02 | locus YGR078C, strain PAC10, stronger effect = lower value 1.01 | locus YGR135W, strain pre9, stronger effect = lower value 0.993 | locus YGR252W, strain gcn5, stronger effect = lower value 0.982 | locus YHR013C, strain ard1, stronger effect = lower value 1 | locus YHR027C, strain rpn1, stronger effect = lower value 1 | locus YHR030C, strain SLT2, stronger effect = lower value 1 and 1.04 | locus YHR079C, strain IRE1 (second series), stronger effect = lower value 1 | locus YHR079C, strain IRE1, stronger effect = lower value 1.04 | locus YHR094C, strain hxt1, stronger effect = lower value 1.01 | locus YHR129C, strain ARP1, stronger effect = lower value 1 | locus YHR142W, strain chs7, stronger effect = lower value 1.01 | locus YHR200W, strain rpn10, stronger effect = lower value 1.02 | locus YIL066C, strain RNR3, stronger effect = lower value 0.996 | locus YIL073C, strain SPO22, stronger effect = lower value 1.06 | locus YIL125W, strain kgd1, stronger effect = lower value 1.01 | locus YIR030C, strain dcg1, stronger effect = lower value 1.01 | locus YJL092W, strain hpr5, stronger effect = lower value 1 | locus YJL095W, strain BCK1 (second series), stronger effect = lower value 1.02 | locus YJL095W, strain BCK1, stronger effect = lower value 1 and 1.02 | locus YJL115W, strain asf1, stronger effect = lower value 0.999 | locus YJL129C, strain trk1, stronger effect = lower value 0.984 | locus YJL134W, strain LCB3, stronger effect = lower value 1 | locus YJL154C, strain vps35, stronger effect = lower value 1 | locus YJL164C, strain tpk1, stronger effect = lower value 0.989 | locus YJL166W, strain qcr8, stronger effect = lower value 0.996 | locus YJL168C, strain set2, stronger effect = lower value 1.01 | locus YJL187C, strain SWE1 (second series), stronger effect = lower value 1 | locus YJR043C, strain POL32, stronger effect = lower value 0.988 | locus YJR066W, strain TOR1, stronger effect = lower value 0.991 | locus YKL009W, strain mrt4, stronger effect = lower value 1.06 | locus YKL068W, stronger effect = lower value 1.01 | locus YKL085W, strain MDH1 (second series), stronger effect = lower value 1.01 | locus YKL085W, strain MDH1, stronger effect = lower value 1.01 | locus YKL160W, strain elf1, stronger effect = lower value 1.01 | locus YKL190W, strain CNB1, stronger effect = lower value 0.983 | locus YKR001C, strain vps1, stronger effect = lower value 1.04 | locus YKR026C, strain gcn3, stronger effect = lower value 1 | locus YKR091W, strain srl3, stronger effect = lower value 0.997 | locus YLL001W, strain dnm1, stronger effect = lower value 0.978 | locus YLL026W, stronger effect = lower value 1.01 | locus YLL041C, strain sdh2, stronger effect = lower value 1.01 | locus YLR027C, strain aat2, stronger effect = lower value 0.982 | locus YLR039C, strain RIC1, stronger effect = lower value 1.01 | locus YLR058C, strain SHM2, stronger effect = lower value 1 | locus YLR102C, strain apc9, stronger effect = lower value 1.01 | locus YLR113W, strain HOG1, stronger effect = lower value 1.04 | locus YLR221C, strain rsa3, stronger effect = lower value 1.01 | locus YLR258W, strain gsy2, stronger effect = lower value 1.01 | locus YLR262C, strain YPT6 (second series), stronger effect = lower value 1.01 | locus YLR262C, strain YPT6, stronger effect = lower value 1.02 | locus YLR268W, strain sec22, stronger effect = lower value 1.03 | locus YLR320W, strain mms22, stronger effect = lower value 0.976 | locus YLR330W, strain CHS5, stronger effect = lower value 1.03 | locus YLR342W, strain FKS1 (second series), stronger effect = lower value 0.98 | locus YLR342W, strain FKS1, stronger effect = lower value 1 | locus YLR357W, strain rsc2, stronger effect = lower value 0.925 | locus YLR370C, strain arc18, stronger effect = lower value 1.02 | locus YLR371W, strain rom2, stronger effect = lower value 1.01 | locus YLR384C, strain iki3, stronger effect = lower value 0.995 | locus YLR418C, strain cdc73, stronger effect = lower value 1.02 | locus YML016C, strain PPZ1, stronger effect = lower value 1.01 | locus YML032C, strain rad52, stronger effect = lower value 1 | locus YML120C, strain ndi1, stronger effect = lower value 0.994 | locus YML124C, strain tub3, stronger effect = lower value 1 | locus YMR058W, strain fet3, stronger effect = lower value 1 | locus YMR078C, strain ctf18, stronger effect = lower value 1 | locus YMR125W, strain sto1, stronger effect = lower value 0.983 | locus YMR129W, stronger effect = lower value 1 | locus YMR205C, strain PFK2, stronger effect = lower value 0.995 | locus YMR223W, strain ubp8, stronger effect = lower value 0.992 | locus YMR231W, strain pep5, stronger effect = lower value 0.999 | locus YMR307W, strain GAS1, stronger effect = lower value 1.02 | locus YNL067W, strain RPL9B, stronger effect = lower value 1 | locus YNL071W, strain lat1, stronger effect = lower value 1.01 | locus YNL183C, strain NPR1, stronger effect = lower value 0.981 | locus YNL209W, strain ssb2, stronger effect = lower value 0.99 | locus YNL233W, strain BNI4, stronger effect = lower value 1 | locus YNL248C, strain rpa49, stronger effect = lower value 0.95 | locus YNL250W, strain rad50, stronger effect = lower value 1.02 | locus YNL271C, strain bni1, stronger effect = lower value 1.02 | locus YNL298W, strain CLA4, stronger effect = lower value 1.01 | locus YNL307C, strain MCK1, stronger effect = lower value 1.02 | locus YNL322C, strain KRE1 (second series), stronger effect = lower value 0.969 | locus YNR049C, strain mso1, stronger effect = lower value 1 | locus YNR052C, strain pop2, stronger effect = lower value 1.01 | locus YOL012C, strain htz1 0.867 | locus YOL147C, strain pex11, stronger effect = lower value 1.01 | locus YOR001W, strain rrp6, stronger effect = lower value 0.981 | locus YOR061W, strain CKA2, stronger effect = lower value 1 | locus YOR069W, strain VPS5, stronger effect = lower value 1 | locus YOR070C, strain gyp1, stronger effect = lower value 0.996 | locus YOR080W, strain dia2, stronger effect = lower value 0.991 | locus YOR083W, strain WHI5, stronger effect = lower value 0.937 | locus YOR106W, strain vam3, stronger effect = lower value 1 | locus YOR136W, strain idh2, stronger effect = lower value 1.02 | locus YOR144C, strain elg1, stronger effect = lower value 1.01 | locus YOR184W, strain ser1, stronger effect = lower value 1.01 | locus YOR231W, strain MKK1, stronger effect = lower value 1.03 | locus YOR265W, strain rbl2, stronger effect = lower value 1.01 | locus YOR270C, strain vph1, stronger effect = lower value 1.03 | locus YOR290C, strain snf2, stronger effect = lower value 1.01 | locus YOR316C, strain cot1, stronger effect = lower value 1.01 | locus YPL051W, strain arl3, stronger effect = lower value 1 | locus YPL078C, strain atp4, stronger effect = lower value 0.991 | locus YPL106C, strain sse1, stronger effect = lower value 0.963 | locus YPL240C, strain hsp82, stronger effect = lower value 0.998 | locus YPL256C, strain CLN2, stronger effect = lower value 1.02 | locus YPR119W, strain clb2, stronger effect = lower value 1.01 | locus YPR141C, strain kar3, stronger effect = lower value 1.01 | locus YPR163C, strain tif3, stronger effect = lower value 1.01 | locus YPR167C, strain met16, stronger effect = lower value 1.03 | strain wtn01, stronger effect = lower value 1.02

Reference: PubChem BioAssay AID1159580 (chemical genetic matrix, 2015)
